# HEK293 tox – qHTS of GLP-1 Receptor Inverse Agonists: Cytotox Screen | Potency, µM (top dose mostly 38.3 µM), inactives show at the highest dose activity change, negative = inhibition, usual class: inhibitors | 410,000 tested, 0.13% active | HEK293 cAMP-luciferase reporter cells, luminescence, 24 h;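 further: loss of luciferase light is scored as toxicity; potency means the concentration at half of the fitted maximal effect; on the % scale 0 is the no-effect control and ±100 the full control effect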
#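 Cells in DMEM/10% Nu serum/1% pen-strep, 1536-well format. Pre-incubated 12 h, dosed with 23 nL compound, incubated a further 24 h. Luciferase detection, 12 min at room temp, luminescence.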
# RXFP1 antag – qHTS Assay for Antagonists of the Relaxin Receptor RXFP1; Relaxin receptor 1 (Homo sapiens), Q9HBX9; HEK293-RXFP1, relaxin-stimulated cAMP HTRF, 30 min; stronger effect = lower value; activity change, negative = inhibition, % at 57.5 µM; 350,000 tested, 0.59% active; AID 1259400, 2018;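 active means activity change of -60% or lower, but not beyond a set lower limit; inconclusive means change between -60% and -40%, or beyond the set limit; inactive means change above -40%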; further: on the % scale 0 is the no-effect control and ±100 the full control effect
# Target sequence (Q9HBX9 whole entry, looked up): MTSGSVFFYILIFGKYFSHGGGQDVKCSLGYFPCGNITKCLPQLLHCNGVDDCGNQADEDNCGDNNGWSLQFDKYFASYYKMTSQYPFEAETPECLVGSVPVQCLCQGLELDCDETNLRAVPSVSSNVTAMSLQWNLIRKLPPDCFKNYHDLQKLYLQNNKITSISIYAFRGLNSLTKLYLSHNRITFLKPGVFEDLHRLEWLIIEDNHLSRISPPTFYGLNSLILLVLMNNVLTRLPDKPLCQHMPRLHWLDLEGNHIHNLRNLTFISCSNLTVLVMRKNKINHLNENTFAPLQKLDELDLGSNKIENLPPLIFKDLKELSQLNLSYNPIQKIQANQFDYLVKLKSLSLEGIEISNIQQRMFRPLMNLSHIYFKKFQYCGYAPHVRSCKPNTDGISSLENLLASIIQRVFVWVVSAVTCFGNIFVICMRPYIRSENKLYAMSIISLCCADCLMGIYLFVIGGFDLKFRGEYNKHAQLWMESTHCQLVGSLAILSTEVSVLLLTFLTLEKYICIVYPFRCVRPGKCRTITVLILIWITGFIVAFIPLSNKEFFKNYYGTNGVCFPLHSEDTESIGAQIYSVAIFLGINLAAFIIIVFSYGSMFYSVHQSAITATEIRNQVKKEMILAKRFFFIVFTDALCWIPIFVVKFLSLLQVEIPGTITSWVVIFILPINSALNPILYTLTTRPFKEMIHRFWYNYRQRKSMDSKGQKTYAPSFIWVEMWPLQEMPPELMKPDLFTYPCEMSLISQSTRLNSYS
# NPSR antag – qHTS Assay for Antagonists of the Neuropeptide S Receptor: cAMP Signal Transduction | CHO-NPSR cells, cAMP TR-FRET, antagonist mode | Potency, µM (highest dose often 38.3 µM), for the others: at the top dose activity change, negative = inhibition, most hits filed as inhibitors | 220,000 tested, 1% active; further: potency means the concentration at half of the fitted maximal effect; on the % scale 0 is the no-effect control and ±100 the full control effect; nearly all actives have a fitted effect of over 50% in size
# RXFP1 agonist – qHTS Assay for Agonists of the Relaxin Receptor RXFP1; 370,000 tested, 0.3% active; HEK293T-RXFP1 cAMP TR-FRET, 30 min; response scale: percent of porcine relaxin response, buffer zero; Potency, µM (titrated, usually from 57.5 µM), without a hit: at the highest dose activation, actives largely listed as activators; further: potency means the concentration at half of the fitted maximal effect; on the % scale 0 is the no-effect control and ±100 the full control effect; nearly all actives have a fitted effect of over 60% in size
#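 cAMP rise read by TR-FRET after 30 min, 37C compound exposure (up to 58 uM) in RXFP1-transfected HEK293 cells with Ro 20174 present. EC50 from Hill-equation fits, with 29 nM porcine relaxin as 100% and buffer as basal.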
# TSHR antagonist – Antagonists of the Thyroid Stimulating Hormone Receptor: HTS campaign | Thyrotropin receptor (Homo sapiens), P16473 | TSHR-expressing cells, TSH-stimulated cAMP HTRF, 2 h; stronger effect = lower value | activity change, negative = inhibition, % at 11.5 µM | 330,000 tested, 0.2% active;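 active means activity change below a set negative limit, meaning inhibition stronger than a set level, cut at about -70% in these data; inconclusive means activity change between two set negative limits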; further: on the % scale 0 is the no-effect control and ±100 the full control effect
#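 Antagonism was scored as loss of TSH-driven cAMP in TSHR cells, stimulated with 4nM TSH (EC80) for 2 hours at 37 deg C and detected by homogeneous HTRF competition immunoassay.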
# PTHR1 ag – qHTS for PTHR1 Agonists: Primary Screen | Parathyroid hormone/parathyroid hormone-related peptide receptor (Homo sapiens), Q03431 | HEK293 GP2 PTHR1 cells, GloSensor cAMP luminescence, 1 h | Potency, µM (highest dose often 115 µM), without a hit: top-dose activation, hits mostly activators | 410,000 tested, 0.075% active | AID 743266, 2014; further: potency means the concentration at half of the fitted maximal effect; nearly all actives have a fitted effect of over 55% in size
#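 HEK-293-derived GP2 cells expressing PTHR1 and a GloSensor cAMP reporter, 3,000/well, plated overnight, given luciferin plus IBMX (each 0.5 mM as added) for 1 h at 37 °C, then compound for 1 h at 37 °C. Luminescence was read after 15 min at room temperature.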
# Numbers without * were called inactive; i = inactive; ? = inconclusive; / = no result given; ! = not active in a repeat; [ ] = remark or other dose. Many of the other results were omitted from the sample, so hits are more common in it than they were. Unless noted, the call rests on the fitted dose curve; in most records, active means well fitted curve in the direction sought with a large enough effect; inconclusive means small, poorly fitted or top-dose-only effect, or another doubt; inactive means no such curve, though single readings can be large; an effect the other way counts as inactive or inconclusive.
SMILES,HEK293 tox,RXFP1 antag,NPSR antag,RXFP1 agonist,TSHR antagonist,PTHR1 ag
CCc1ccc(N(C(=O)c2snc(C(N)=O)c2N)C(C(=O)NCC2CCCO2)c2cccs2)cc1 (stereo not drawn),6%,?,-43%,-2%,18,i
O=C(Nc1ccc(Cl)cc1)Nc1ccc(Cl)c(C(F)(F)F)c1,/,-93*,/,/,/,/
COC(=O)c1ccc(OC(=O)CS(=O)c2ccccc2[N+](=O)[O-])cc1 (stereo not drawn),-6%,0,-10%,-3%,6,i
O=C(NCc1ccccn1)c1ccc(Cn2c(=S)[nH]c3ccccc3c2=O)cc1,2%,-77*,-7%,2%,7,-21%
Cc1ccc2c(c1)C(c1ccccc1)N(C(=O)c1ccc(OC(C)C)cc1)CC(=O)N2 (stereo not drawn),0%,-31,/,0%,/,-9%
CCc1ccc(C2CC(=O)c3c([nH]c(C(=O)OC4CCC(C)CC4)c3C)C2)cc1 (stereo not drawn),4%,-1,/,-2%,/,-47%
CN(C(=O)COC(=O)CSc1ccc([N+](=O)[O-])cc1)C1CCS(=O)(=O)C1 (stereo not drawn),3%,-101*,/,0%,/,i
CCCS(=O)(=O)c1ncc(Cl)c(C(=O)N(Cc2ccccc2)Cc2ccco2)n1,10µM*,?,/,-2%,/,-93%
O=C(CCN1CCOCC1)c1ccc2c(c1)OCCO2,?,-6,14%[46.1 µM],1%,-25,i
O=C(NCCCCc1ccccc1)c1nn(-c2ccccc2)nc1CO,-6%,-69*,/,0%,/,-24%
Cc1ccc(C(C)OC(=O)C2(C)CCC(C(=O)O)C2(C)C)cc1 (stereo not drawn),/,-7,/,/,/,/
CCC1CCCCN1S(=O)(=O)c1ccc(C(=O)Nc2nnc(-c3cccs3)o2)cc1 (stereo not drawn),-4%,-73*,-3%[46.1 µM],1%,-14,-25%
Cn1c(=O)c2sccc2n2c(CCCC(=O)N3CCCCC3)nnc12,-24%,4,/,18µM*,28,i
O=C(O)CCCCCCCCCCP(=O)(c1ccccc1)c1ccccc1,6%,-4,?,0%,-11,-9%
c1ccc(-c2c(-c3ccccc3)n(Cc3ccco3)c3ncnc(NCCCn4ccnc4)c23)cc1,?,-65*,25µM*,5%,2,-17%[57.5 µM]
CC(C)c1ccc(NC(=O)CCNC(=O)Cn2cnc3ccccc3c2=O)cc1,-1%,-11,/,0%,1,-30%
Cc1cc(C)n(-c2nc(NCCCN(C)C)c3c4c(sc3n2)COC(C)(C)C4)n1,?,-9,5%,-3%,17,i
CCn1c(=O)c(-c2cc(=O)[nH][nH]2)c(O)c2ccccc21,-5%,7,9%,2%,23,i
CCCN1C(C(=O)c2ccccc2)=C(OC(=O)c2ccc(F)cc2)c2ccccc2S1(=O)=O,-3%,-4,/,0%,/,i
O=C1SC(SCc2ccccc2)=N/C1=C\c1ccco1,9%,0,-9%[46.1 µM],-2%,/,0.32µM*
Cc1cc(NC(=O)Nc2nnc(N(C)Cc3ccccc3)s2)ccc1Br,0%,-6,/,1%,/,i
CCOC(=O)C1=C(C)N(C)C(C)=C(C(=O)OCC)C1c1ccc(Cl)cc1,-5%,-61*,?,1%,-9,-36%
COC(=O)C1=C(C)NC(C)=C(C(=O)OCCN(C)Cc2ccccc2)C1c1cccc([N+](=O)[O-])c1 (stereo not drawn),1%,-76*,10µM*,-1%,-19,-20%
COc1ccc(-n2nc(C(=O)Nc3ccccc3OC)c3c4ccccc4n(C)c3c2=O)cc1Cl,1%,-12,/,-1%,/,4%
O=C(c1ccc(Br)cc1)C(CN1CCOCC1)c1ccccc1 (stereo not drawn),?,?,/,1%,0,-46%
SMILES,HEK293 tox,RXFP1 antag,NPSR antag,RXFP1 agonist,TSHR antagonist,PTHR1 ag
C[C@H]1CCCCO[C@H](CN(C)S(=O)(=O)c2cn(C)cn2)[C@@H](C)CN([C@@H](C)CO)C(=O)c2cc(NS(=O)(=O)c3ccccc3)ccc2O1,2%,4,/,/,/,-18%
COc1ccc(CCNC(=O)c2nnn(CC(=O)Nc3ccc(C)cc3C)c2N)cc1OC,-26%,-6,/,1%,-82*,i
O=C(COc1cccc2ccccc12)Nc1cc(Cl)ccc1C(=O)O,6%,-81*,/,2%,-33,i
COc1cc2c(cc1OC)C1O[C@](c3ccsc3)(C2)OC2=C1C(=O)OC1(CCCCC1)C2,/,/,/,3%[11.5 µM],/,/
CNCCc1cnc(CCC(c2ccccc2)c2ccccc2)[nH]1,/,/,/,/,-5,/
CCN(CC)CCCNC(=O)CCC(=O)NNc1nc2ccccc2c2nc(C)nn12,7.9µM*!,12,5%,2%,8,-14%
CCC(=O)OCC(=O)c1c(N)n(Cc2ccccc2)c(=O)n(C)c1=O,13%,-5,-12%[46.1 µM],-4%,-5,i
Cc1nc2cccnc2n1-c1cccc(C(=O)N2CCN(c3ccc(Cl)cc3)CC2)c1,-4%,?,/,14%,/,-94%
CC(C)(C)C(=O)COC(=O)c1cc(-c2ccncc2)nc2ccccc12,-1%,-67*,-18%,4%,2,-27%
O=C(N/N=C/c1cc(Br)c(O)c(Br)c1)c1cc2c(ccc3ccccc32)o1,147%,-100*,/,6%,-9,-32%
Cc1cc2nc(SCC(=O)Nc3nonc3C)c3c(c2cc1C)CCCC3,1%,-3,7.9µM*,3%,49,i
O=C(COC(=O)C1CCCC1)Nc1cccc(Cl)c1Cl,-8%,-74*,/,/,0,i
S=c1[nH]cnc2sc(-c3ccccc3)cc12,5.6µM*,-20,-49%,?,2,-19%
Cc1cc2oc(C(=O)Nc3sc4c(c3C(=O)NCc3ccccc3)CCCC4)cc(=O)c2cc1C,36%,-7,/,0%,/,7%
O=C1/C(=C/c2ccc([N+](=O)[O-])cc2)C=C(c2ccccc2)N1c1ccc(O)cc1,3%,-7,13µM*,-1%,1,-46%[57.5 µM]
CCOC(=O)c1nc(C)sc1-c1ccnn1S(=O)(=O)c1ccc(C)cc1,5%,-9,51%,0%,-78*,-61%
COCC(=O)OC/C(O)=C(\C#N)c1nc2ccccc2[nH]1,?,-1,-9%[7.67 µM],-4%,-7,i
CC(C)(C)C1CCC(=NNc2nc3ccccc3[nH]2)CC1 (stereo not drawn),-25%,-5,9%,0%,0,-13%
Cn1nnnc1SCC1=C(C(=O)O)N2C(=O)C(NC(=O)C3CC3c3ccccc3)C2SC1 (stereo not drawn),-32%,-2,9%,-1%,-105*,-14%
